The record followed here is PubChem BioAssay (NCATS).

Molecules are shown by their SMILES. Records with an inconclusive call do not appear. A number with no mark means an inactive call. Calls of active or inactive are those of the source. Calls come from the whole dose curve; as a rule, active = well fitted cell-killing curve with a large enough effect; inconclusive = small, poorly fitted or top-dose-only effect; inactive = flat fitted curve, though single readings scatter.
% is set by controls: 0 for no effect and ±100 for the full control effect; potency is the fitted concentration of half-maximal effect.

This experiment is described as follows: HepG2 cells viability qHTS for Zika virus inhibitors (AID 1347168). The settings on record: Zika counter-screen; series mostly up to 45.9 µM; activity change, negative = cytotoxicity: at the top concentration. The text has this:
Avindra Nath, Ph.D., National Institute of Neurological Disorders and Stroke (NINDS), Bethesda, MD
Radhakrishnan Padmanabhan, Ph.D., Georgetown University (GU), Washington D.C.
Zika Virus causes congenital defects, including microcephaly and is associated with Guillain-Barre syndrome, eningoencephalitis and myelitis in infected adult. […] Using a target-based approach, we hope to establish a screening paradigm to uncover novel, cell-active NS2B-NS3 protease (Zika Virus) specific inhibitors from NCATS' collection of small molecules using qHTS.
Four assay panel was created to identify potential Zika Virus inhibitors. Namely, (1) GU unlinked NS2B-NS3 AMC tagged protease qHTS, (2) GU unlinked NS2B-NS3 Rhodamine tagged protease qHTS, (3) NINDS linked NS2B-NS3 AMC tagged protease qHTS, (4) NINDS linked NS2B-NS3 Rhodamine tagged protease qHTS. Identified inhibitors were screened against the Vero and HepG2 cell viability assays using CellTiter Glo to exclude cytotoxic compounds.
Early Translation Branch (ETB)
National Center for Advancing Translational Sciences (NCATS), Rockville, MD
National Institute of Health (NIH), Bethesda, Maryland
Vero and HepG2 Cell Viability Assay:
Vero and HepG2 cell cytotoxicity were determined using a luminescent readout with CellTiter Glo reagent (Promega, Madison, WI), which is based on measuring the ATP content within cells. Briefly, 4 microL of Vero or HepG2 cells at 2.5 x 10^5 cells/mL in DMEM containing 4% FBS were dispensed into 1536-well solid bottom tissue treated white plate using a Multidrop Combi dispenser (Thermo Scientific). Plates were incubated at 37 degrees C, 95% humidity, and 5% CO2 overnight to allow for cell attachment. Compounds were dissolved in DMSO at different concentrations and transferred via pintool (Wako Automation), for a final concentration of 0.029 µM - 57 microM. Plates were again incubated for 24 to 48 hours, followed by a 2 microL addition of CellTiter Glo. Finally, plates were incubated for 30 minutes at 37 degrees C and 5% CO2 before being read on a ViewLux (Perkin Elmer) for luminescence.
(In general: Quantitative high-throughput screening tests each substance at several concentrations.)
For `O=C(O)c1cn(C2CC2)c2cc(N3CCNCC3)c(F)cc2c1=O`, the “activity change, negative = cytotoxicity” value was 6.45%.

For the molecule `O=C(O)c1ccc(-n2nc(-c3ccccc3O)nc2-c2ccccc2O)cc1`, the “activity change, negative = cytotoxicity” value was 11.8%.

Turning to `Nc1nc(N)c2nc(CNc3ccc(C(=O)NC(CCC(=O)O)C(=O)O)cc3)cnc2n1` (stereo unspecified), the “activity change, negative = cytotoxicity” value is 5.99%.

On to `CNC(=O)c1cc(Oc2ccc(NC(=O)Nc3ccc(Cl)c(C(F)(F)F)c3)cc2)ccn1`, for which the Potency is 33.9 µM (active).

Regarding `CCn1cc(C(=O)O)c(=O)c2cc(F)c(N3CCNCC3)cc21`, the “activity change, negative = cytotoxicity” value was 1.18%.

In the case of `OCc1ccc(-c2nn(Cc3ccccc3)c3ccccc23)o1`, the Potency was 11.7 µM (active).

`Nc1nc(=S)c2[nH]cnc2[nH]1`: the Potency result was “inactive”.

Take `CCCc1nc(C)c2c(=O)[nH]c(-c3cc(S(=O)(=O)N4CCN(CC)CC4)ccc3OCC)nn12`: the “activity change, negative = cytotoxicity” value was 6.77%.

`COC(=O)Nc1nc2ccc(C(=O)c3ccccc3)cc2[nH]1`: the “activity change, negative = cytotoxicity” value was 2.14%.

Regarding `COc1c(N2CCNC(C)C2)c(F)cc2c(=O)c(C(=O)O)cn(C3CC3)c12` (stereo unspecified), the Potency entry is “inactive”.

As to `CNC1CCCN(c2c(F)cc3c(=O)c(C(=O)O)cn(C4CC4)c3c2OC)C1` (stereo unspecified), the Potency result was “inactive”.
